“And” between values parts separate entries of the source, which are not always exact repeats. Identical values can stand only once. Screen size: about 5,500 compounds; about 2,000 (36%) were called active. Not shown: some 18% with an inconclusive outcome. The list shows a part of the results. Values without a mark were called inactive. Rule as the data show it: active = normalized growth mostly below about 0.91 (no sharp cut-off); inconclusive = no clear call, values can overlap the other calls; inactive = mostly above about 0.92.
Assay: chemical genetic growth profiling, strain panel (AID 1159580);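 also: tested at 20 µM; growth read once vehicle control cultures reached saturation at 30 °C; 1 = growth at the plate median or of vehicle wells; lower values mean less growth of the strain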
Conditions: S. cerevisiae deletion strains, growth OD

With `CCCCNc1ccc(C(=O)OCCN(C)C)cc1` the normalized growth (locus YAL013W, strain DEP1, hits give low values) was 1.01, the normalized growth (locus YAL021C, strain ccr4, hits give low values) was 0.978 and the normalized growth (locus YAL026C, strain drs2, hits give low values) was 1.02. It also gave a normalized growth (locus YAL030W, strain snc1, hits give low values) of 0.999, a normalized growth (locus YAL040C, strain CLN3, hits give low values) of 0.929 and a normalized growth (locus YBL061C, strain skt5, hits give low values) of 1.02. The normalized growth (locus YBR009C, strain hhf1, hits give low values) was 0.978, the normalized growth (locus YBR021W, strain FUR4, hits give low values) was 1.02 and the normalized growth (locus YBR023C, strain chs3, hits give low values) was 1.01. For the same compound, the normalized growth (locus YBR171W, strain sec66, hits give low values) was 1.02, the normalized growth (locus YBR229C, strain ROT2, hits give low values) was 1.01 and the normalized growth (locus YBR231C, strain swc5, hits give low values) was 1. For the same compound, the normalized growth (locus YBR279W, strain paf1, hits give low values) was 1.01, the normalized growth (locus YCL011C, strain gbp2, hits give low values) was 1.03 and the normalized growth (locus YCL016C, strain dcc1, hits give low values) was 1.02. The normalized growth (locus YCL029C, strain bik1, hits give low values) was 1.01, the normalized growth (locus YCL061C, strain MRC1 (second series), hits give low values) was 1.01 and the normalized growth (locus YCL069W, strain vba3, hits give low values) was 1.01. For the same compound, the normalized growth (locus YCR088W, strain abp1, hits give low values) was 1.01, the normalized growth (locus YDL005C, strain med2, hits give low values) was 1.01 and the normalized growth (locus YDL035C, strain GPR1, hits give low values) was 1.01. The normalized growth (locus YDL040C, strain nat1, hits give low values) was 1.01, the normalized growth (locus YDL074C, strain BRE1, hits give low values) was 1.02 and the normalized growth (locus YDL101C, strain DUN1, hits give low values) was 1.01. For the same compound, the normalized growth (locus YDL134C, strain PPH21, hits give low values) was 1.01, the normalized growth (locus YDL185W, strain tfp1, hits give low values) was 1.02 and the normalized growth (locus YDL192W, strain arf1, hits give low values) was 1.01. For the same compound, the normalized growth (locus YDR001C, strain nth1, hits give low values) was 1.01, the normalized growth (locus YDR069C, strain doa4, hits give low values) was 0.991 and the normalized growth (locus YDR101C, strain arx1, hits give low values) was 1.01. For the same compound, the normalized growth (locus YDR137W, strain rgp1, hits give low values) was 1.17 [resistant] (active), the normalized growth (locus YDR150W, strain NUM1, hits give low values) was 1.01 and the normalized growth (locus YDR159W, strain sac3, hits give low values) was 1.01. It also gave a normalized growth (locus YDR162C, strain NBP2, hits give low values) of 0.998, a normalized growth (locus YDR195W, strain ref2) of 0.952 and a normalized growth (locus YDR297W, strain sur2, hits give low values) of 1.02. The normalized growth (locus YDR318W, strain mcm21, hits give low values) was 1.02, the normalized growth (locus YDR334W, strain swr1, hits give low values) was 1.04 and the normalized growth (locus YDR335W, strain msn5, hits give low values) was 1.04. For the same compound, the normalized growth (locus YDR363W, strain ESC2, hits give low values) was 1.01, the normalized growth (locus YDR388W, hits give low values) was 1.02 and the normalized growth (locus YDR392W, strain spt3, hits give low values) was 1.09. It also gave a normalized growth (locus YDR502C, strain sam2, hits give low values) of 1, a normalized growth (locus YEL003W, strain gim4, hits give low values) of 1.01 and a normalized growth (locus YEL037C, strain rad23, hits give low values) of 1.02. The normalized growth (locus YEL061C, strain CIN8 (second series), hits give low values) was 1.02, the normalized growth (locus YEL061C, strain CIN8, hits give low values) was 1.01 and the normalized growth (locus YER002W, strain NOP16, hits give low values) was 0.995. For the same compound, the normalized growth (locus YER015W, strain faa2, hits give low values) was 1.01, the normalized growth (locus YER016W, strain bim1, hits give low values) was 1.02 and the normalized growth (locus YER110C, hits give low values) was 1.02. The normalized growth (locus YER111C, strain swi4, hits give low values) was 1.01, the normalized growth (locus YER155C, strain BEM2 (second series), hits give low values) was 0.95 and the normalized growth (locus YER155C, strain BEM2, hits give low values) was 0.999. The normalized growth (locus YER167W, strain BCK2, hits give low values) was 1.01, the normalized growth (locus YFR010W, strain ubp6, hits give low values) was 0.991 and the normalized growth (locus YGL078C, strain dbp3, hits give low values) was 1.02. For the same compound, the normalized growth (locus YGL086W, strain mad1, hits give low values) was 0.997, the normalized growth (locus YGL167C, strain pmr1, hits give low values) was 1.01 and the normalized growth (locus YGL173C, strain kem1, hits give low values) was 1. The normalized growth (locus YGL227W, strain vid30, hits give low values) was 1.01, the normalized growth (locus YGL240W, strain doc1, hits give low values) was 1.01 and the normalized growth (locus YGL248W, strain PDE1, hits give low values) was 0.998. It also gave a normalized growth (locus YGL253W, strain hxk2, hits give low values) of 1.03, a normalized growth (locus YGR078C, strain PAC10, hits give low values) of 1.01 and a normalized growth (locus YGR135W, strain pre9, hits give low values) of 1. For the same compound, the normalized growth (locus YGR229C, strain SMI1, hits give low values) was 1.03, the normalized growth (locus YGR252W, strain gcn5, hits give low values) was 0.915 and the normalized growth (locus YHR013C, strain ard1, hits give low values) was 0.993. The normalized growth (locus YHR027C, strain rpn1, hits give low values) was 1.01, the normalized growth (locus YHR030C, strain SLT2, hits give low values) was 1.01 and 0.96 and the normalized growth (locus YHR079C, strain IRE1 (second series), hits give low values) was 1.02. The normalized growth (locus YHR079C, strain IRE1, hits give low values) was 0.977, the normalized growth (locus YHR094C, strain hxt1, hits give low values) was 1.02 and the normalized growth (locus YHR129C, strain ARP1, hits give low values) was 1. It also gave a normalized growth (locus YHR142W, strain chs7, hits give low values) of 1.06, a normalized growth (locus YHR200W, strain rpn10, hits give low values) of 1.02 and a normalized growth (locus YIL066C, strain RNR3, hits give low values) of 1.01. The normalized growth (locus YIL073C, strain SPO22, hits give low values) was 1.04, the normalized growth (locus YIL125W, strain kgd1, hits give low values) was 1.02 and the normalized growth (locus YIR030C, strain dcg1, hits give low values) was 1.02. For the same compound, the normalized growth (locus YJL092W, strain hpr5, hits give low values) was 1.02, the normalized growth (locus YJL095W, strain BCK1 (second series), hits give low values) was 1.02 and the normalized growth (locus YJL095W, strain BCK1, hits give low values) was 0.991 and 0.961. The normalized growth (locus YJL115W, strain asf1, hits give low values) was 1.03, the normalized growth (locus YJL129C, strain trk1, hits give low values) was 1.01 and the normalized growth (locus YJL134W, strain LCB3, hits give low values) was 1. The normalized growth (locus YJL154C, strain vps35, hits give low values) was 1.01, the normalized growth (locus YJL164C, strain tpk1, hits give low values) was 0.996 and the normalized growth (locus YJL166W, strain qcr8, hits give low values) was 1.02. It also gave a normalized growth (locus YJL168C, strain set2, hits give low values) of 1.02, a normalized growth (locus YJL187C, strain SWE1 (second series), hits give low values) of 1.01 and a normalized growth (locus YJR043C, strain POL32, hits give low values) of 1.02. For the same compound, the normalized growth (locus YJR066W, strain TOR1, hits give low values) was 0.926.

— PubChem BioAssay AID1159580 (chemical genetic matrix, 2015)
